Source: PubChem BioAssay
Active and inactive are the calls of the source.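 The calls were made as follows, unless noted: active = inhibition above 20% together with a positive visual image hit; inconclusive = visual image hit but inhibition not above 20%; inactive = no visual image hit.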

What was measured:
[1] = inhibitors of TNFa-induced NFkB p65 translocation, primary screen, imaging, HUVEC, MLSMR starter and 10KST1 sets (AID 438); details: HUVEC TNFa-induced p65 nuclear translocation; cell count: measured here: nuclei count (cytotoxicity indicator), at 2.08 µM; inhibition: at 2 µM, stronger effect = higher value, 0% TNFa-plus-vehicle, 100% no-TNFa wells;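 also: compound added about 3h40 before a 20 min TNFalpha stimulation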;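 as to inhibition: signal is the nuclear over cytoplasmic p65 intensity ratio per well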
[2] = reduction of polyQ htt aggregates in cells – imaging, exon1htt(103Q)mCFP cells, high-content imaging, primary screen (AID 483;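 active = visual image review flags a hit and inhibition of aggregation exceeds 20%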;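 also: compound exposure lasted 3 days before fixation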;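 as to nuclei count: percent of the per-plate median nuclei count of sample wells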); details: exon1htt(103Q)mCFP cell line, aggregate imaging, at 2 µM; inhibition of aggregation: stronger effect = higher value; nuclei count: measured here: cell count, toxicity
[3] = endothelial E-selectin expression blockers – imaging, HUVEC, immunofluorescence, MLSMR starter and 10KST1 sets, primary screen (AID 487;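 active = visually confirmed hit in the image check and inhibition above 20%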;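 as to inhibition: signal is fraction of cell area covered by stained E-selectin grains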;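 as to nuclei count: 100% = median nuclei count of all wells on the same plate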); details: HUVEC TNFalpha-induced E-selectin immunofluorescence imaging, at 2 µM; inhibition: stronger effect = higher value; nuclei count: measured here: cell number, toxicity
[4] = target: Voltage-gated potassium channel subunit beta-2 (Rattus norvegicus) (UniProt P62483); assay: inhibitors of rat Kvbeta2 reductase activity – biochemical, NADPH fluorescence, primary screen (AID 622;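 active = fluorescence slope higher than the sample average by over 3 SD, cut at about -0.22 in these data, passing the limit was not always enough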;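 also: slope of raw intensity against log time taken from 70 to 1610 s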); details: recombinant KvBeta, 4-cyanobenzaldehyde reduction, at 10 µM, stronger effect = higher value
[5] = target: Voltage-gated potassium channel subunit beta-2 (Rattus norvegicus) (UniProt P62483); assay: enhancers of rat Kvbeta2 NADPH turnover – biochemical, NADPH fluorescence, primary screen (AID 623;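 active = NADPH fluorescence slope more negative than the mean of all samples by about 3 SD, 99.7% confidence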;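 also: fluorescence intensity change per second fitted from 20 to 320 s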); details: Recombinant KvBeta, NADPH fluorescence decrease slope, 10 min; at 10 µM; stronger effect = lower value
[6] = target: Alpha-2C adrenergic receptor (Homo sapiens) (UniProt P18825); assay: compounds altering alpha2C-coupled GIRK flux – cell-based, HEK293 alpha2C/GIRK1/2, thallium flux, primary screen (AID 624;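 active = fluorescence slope after compound addition differing from the mean of all screened samples at 99.7% confidence, in either direction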;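 also: slope of fluorescence ratio to pre-addition baseline per second over 15 to 24 s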); details: thallium flux BTC fluorescence, at 10 µM, actives lie on both sides
[7] = blockers of RIG-like receptor reporter activation – cell-based, Sendai virus stimulus, luciferase, 10K MLSCN set, TLR/RLR signaling modifier project, primary screen (AID 602276;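 active = inhibition at or above 50% at 10 µM; inactive = inhibition below 50%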;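 also: firefly luciferase from ISG56 promoter only with Renilla not read in this screen; 0% = Sendai virus plus DMSO and 100% = medium plus DMSO without virus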); details: HEK293 RL24 IRF3 luciferase reporter, at 10 µM, stronger effect = higher value
[8] = TLR3 IRF3 reporter activation blockers – cell-based, poly I:C stimulus, luciferase, 10K MLSCN set, primary screen (AID 602277;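 active = inhibition of the reporter signal at or above 50%; inactive = inhibition below 50%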); details: HEK293-TLR3 RL24 IRF3 luciferase reporter, at 10 µM, stronger effect = higher value

Sequence of Voltage-gated potassium channel subunit beta-2 (Rattus norvegicus) (P62483 whole entry, looked up): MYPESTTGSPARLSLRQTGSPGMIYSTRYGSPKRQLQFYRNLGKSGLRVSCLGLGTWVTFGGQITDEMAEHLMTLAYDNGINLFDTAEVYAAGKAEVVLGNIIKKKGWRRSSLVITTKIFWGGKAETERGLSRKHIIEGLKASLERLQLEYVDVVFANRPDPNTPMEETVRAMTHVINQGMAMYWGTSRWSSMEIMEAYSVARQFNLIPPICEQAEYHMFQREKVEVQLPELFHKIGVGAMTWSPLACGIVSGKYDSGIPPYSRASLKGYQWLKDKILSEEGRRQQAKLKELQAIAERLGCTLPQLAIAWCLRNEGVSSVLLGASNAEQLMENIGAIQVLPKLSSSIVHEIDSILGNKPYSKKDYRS
Sequence of Alpha-2C adrenergic receptor (Homo sapiens) (P18825 whole entry, looked up): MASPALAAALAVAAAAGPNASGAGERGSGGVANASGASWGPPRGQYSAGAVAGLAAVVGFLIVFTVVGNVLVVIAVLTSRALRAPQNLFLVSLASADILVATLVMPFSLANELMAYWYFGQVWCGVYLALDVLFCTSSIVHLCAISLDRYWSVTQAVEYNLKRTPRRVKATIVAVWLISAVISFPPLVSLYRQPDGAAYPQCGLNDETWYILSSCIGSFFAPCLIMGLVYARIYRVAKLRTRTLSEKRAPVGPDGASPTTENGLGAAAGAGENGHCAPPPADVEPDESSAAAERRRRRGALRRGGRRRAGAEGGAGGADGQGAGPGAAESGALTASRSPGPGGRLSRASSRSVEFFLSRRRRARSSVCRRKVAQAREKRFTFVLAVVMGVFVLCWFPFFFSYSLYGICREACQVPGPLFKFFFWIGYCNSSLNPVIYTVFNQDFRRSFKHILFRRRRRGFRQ

Compound | cell count [1] | inhibition [1] | inhibition of aggregation [2] | nuclei count [2] [%] | inhibition [3] | nuclei count [3] [%] | fluorescence slope [4] | NADPH fluorescence slope [5] | slope [6] | inhibition [7] | inhibition [8]
Cn1c2c(c(=O)n(C)c1=O)C(CC(=O)Nc1ccccc1)C(=O)N2 (stereo not drawn) | 604 | -3.5% (inactive) | -2.9% (inactive) | 72 | -81.2% (inactive) | 152 | -0.597 (inactive) | -3.5e-05 (inactive) | 0.00726 (inactive) | 10.9% (inactive) | 22.4% (inactive)
COc1ccccc1NC(=O)Cn1nnc(-c2ccccc2NC(=O)c2ccco2)n1 | 317 | 6.2% (inactive) | -19% (inactive) | 86.5 | -29.7% (inactive) | 117 | -0.408 (inactive) | -1.3e-05 (inactive) | 0.00705 (inactive) | 16.8% (inactive) | 37.7% (inactive)
COc1ccc(C2C(C(=O)N3CCCC3)c3cc(OC)c(OC)cc3C(=O)N2C)cc1 (stereo not drawn) | 583 | -21.8% (inactive) | 7.8% (inactive) | 111 | -71.5% (inactive) | 115 | -0.544 (inactive) | -5.3e-05 (inactive) | 0.00513 (inactive) | 3.19% (inactive) | 12.2% (inactive)
Cc1nc2scc(-c3ccco3)c2c(=O)n1/N=C/N(C)C | 453 | -4.8% (inactive) | -22.8% (inactive) | 86.6 | -35.6% (inactive) | 116 | -0.342 (inactive) | -6.4e-05 (inactive) | 0.00533 (inactive) | -2.39% (inactive) | 3.07% (inactive)
O=C(NCC(c1cccnc1)N1CCN(c2ccc(F)cc2)CC1)c1ccc(F)cc1 (stereo not drawn) | 346 | 7.4% (inactive) | -9.9% (inactive) | 84 | -33.2% (inactive) | 96.5 | -0.596 (inactive) | -4.6e-05 (inactive) | 0.00545 (inactive) | 1.86% (inactive) | 6.23% (inactive)
O=C(NC1CC1)c1ccc(S(=O)(=O)NCC2CCCCC2)cc1 | 535 | -8% (inactive) | 18.7% (inactive) | 102 | -58.9% (inactive) | 112 | -0.508 (inactive) | 2.4e-05 (inactive) | 0.00635 (inactive) | 3.23% (inactive) | 5.07% (inactive)
CCOc1ccccc1NC(=O)CN(c1ccc(C)cc1)S(=O)(=O)c1c(C)noc1C | 322 | 2.2% (inactive) | 20.6% (inactive) | 97.9 | 35.2% (inactive) | 64.7 | -0.606 (inactive) | -6.6e-05 (inactive) | 0.00658 (inactive) | 6.02% (inactive) | 28.1% (inactive)
CCC(c1nnnn1Cc1ccco1)N(CCc1ccccc1)Cc1cc2cccc(C)c2[nH]c1=O (stereo not drawn) | 788 | -8.4% (inactive) | -2.2% (inactive) | 86.2 | -19.1% (inactive) | 110 | -0.396 (inactive) | -1.9e-05 (inactive) | 0.00487 (inactive) | 25.2% (inactive) | 31.5% (inactive)
Cc1ccccc1OCCn1c(=O)oc2ccccc21 | 316 | -4.7% (inactive) | -1.9% (inactive) | 144 | -43.9% (inactive) | 128 | -0.353 (inactive) | -8e-06 (inactive) | 0.00518 (inactive) | 5.52% (inactive) | -6.56% (inactive)
Cc1ccc(OCCC(=O)OCC(=O)C(C)(C)C)cc1 | 542 | -8.3% (inactive) | -6.7% (inactive) | 101 | -9.5% (inactive) | 131 | -0.365 (inactive) | -5.3e-05 (inactive) | 0.0062 (inactive) | 12.7% (inactive) | 27.5% (inactive)
COc1ccc(CNCC(=O)Nc2cc(C)nn2-c2nc(C)cc(C)n2)cc1OC | 431 | 6.7% (inactive) | -0.4% (inactive) | 104 | -481% (inactive) | 152 | -0.497 (inactive) | -2.4e-05 (inactive) | 0.00701 (inactive) | 21.1% (inactive) | 32.1% (inactive)
COC(=O)C1CCN(C(=O)c2sc3nc(-c4ccc(F)cc4)cn3c2C)CC1 | 654 | -6.1% (inactive) | -14.7% (inactive) | 105 | -65.8% (inactive) | 120 | -0.487 (inactive) | -4.6e-05 (inactive) | 0.00421 (inactive) | 10.2% (inactive) | 3.27% (inactive)
CCOC(=O)c1[nH]c(C)c(C(=O)NCC2CCCO2)c1C (stereo not drawn) | 390 | 2.8% (inactive) | 5.8% (inactive) | 103 | -13.6% (inactive) | 86.3 | -0.608 (inactive) | -7.6e-06 (inactive) | 0.00577 (inactive) | 8.72% (inactive) | 14.8% (inactive)
O=C(NCc1cccs1)c1cc2c(s1)-c1ccccc1OC2 | 674 | 1.6% (inactive) | -25.1% (inactive) | 98.2 | -49.2% (inactive) | 108 | -0.122 (inactive) | -3.3e-06 (inactive) | 0.00728 (inactive) | -42% (inactive) | -187% (inactive)
O=C(C1CCCN(S(=O)(=O)c2cccc3nonc23)C1)N1CCC(Cc2ccccc2)CC1 (stereo not drawn) | 385 | -11.2% (inactive) | 3% (inactive) | 101 | 24.5% (inactive) | 59.6 | -0.304 (inactive) | -1e-05 (inactive) | 0.00394 (inactive) | 7.74% (inactive) | 25.7% (inactive)
CC1(C)NC(=O)N(CC(O)CN2CCCCC2)C1=O (stereo not drawn) | 658 | 1.6% (inactive) | 10.5% (inactive) | 93.2 | 36.5% (inactive) | 109 | -0.47 (inactive) | -1.7e-06 (inactive) | 0.00522 (inactive) | -4.08% (inactive) | -0.921% (inactive)
CC(=O)Nc1ccc(OCC(O)Cn2nc(C)nc2C)cc1 (stereo not drawn) | 357 | 1.5% (inactive) | -13.4% (inactive) | 95.7 | -160% (inactive) | 120 | -0.267 (inactive) | -1.1e-05 (inactive) | 0.00761 (inactive) | 7.41% (inactive) | 23.2% (inactive)
COc1ccc(Cl)cc1S(=O)(=O)N1CCN(c2ccc(F)cc2)CC1 | 657 | -1.1% (inactive) | -29.1% (inactive) | 101 | 36.7% (inactive) | 137 | -0.319 (inactive) | -1.3e-05 (inactive) | 0.00495 (inactive) | 46.4% (inactive) | 0.0275% (inactive)
Cc1nnc(SCc2cc(=O)[nH]c(N3CCCCC3)n2)s1 | 639 | 5% (inactive) | 0.6% (inactive) | 96.3 | 14.7% (inactive) | 107 | -0.592 (inactive) | -3.2e-05 (inactive) | 0.00759 (inactive) | 13.1% (inactive) | 19.7% (inactive)
O=C(CCNS(=O)(=O)c1cccc2nsnc12)Nc1ccc2c(c1)OCCO2 | 565 | -17.9% (inactive) | -1.5% (inactive) | 120 | -28% (inactive) | 119 | -0.421 (inactive) | -0.00049 (inactive) | 0.00512 (inactive) | 19.3% (inactive) | 23.2% (inactive)
COc1cccc(-c2csc(N3CCN(CC(=O)Nc4ccc5c(c4)OCO5)CC3)n2)c1 | 262 | 3.1% (inactive) | -24.6% (inactive) | 88.4 | -4.3% (inactive) | 91.2 | -0.622 (inactive) | -1.3e-05 (inactive) | 0.00556 (inactive) | -45.8% (inactive) | -62.6% (inactive)
Cc1noc(C)c1COc1cccc(C(=O)Nc2ccc(C#N)cc2)c1 | 422 | 0.4% (inactive) | 3.1% (inactive) | 94.2 | -15.6% (inactive) | 106 | -0.455 (inactive) | -4.9e-05 (inactive) | 0.00473 (inactive) | 2.49% (inactive) | -0.298% (inactive)
COc1ccc(NC(=O)CN(c2ccc(C(C)C)cc2)S(=O)(=O)c2c(C)noc2C)cc1OC | 787 | 3.4% (inactive) | -119% (inactive) | 123 | -24.6% (inactive) | 108 | -0.617 (inactive) | 2e-05 (inactive) | 0.00605 (inactive) | 18.3% (inactive) | 41.9% (inactive)
CCSc1nnc(NC(=O)c2csc(C)c2)s1 | 366 | 4.2% (inactive) | 12.8% (inactive) | 101 | -18.6% (inactive) | 104 | -0.592 (inactive) | -1.3e-05 (inactive) | 0.00352 (inactive) | -36.6% (inactive) | -89.7% (inactive)
O=S(=O)(c1cccc(-c2nnco2)c1)N1CCCC1 | 453 | 0.5% (inactive) | -4.5% (inactive) | 95.9 | 0.2% (inactive) | 108 | -0.519 (inactive) | -4.3e-05 (inactive) | 0.00457 (inactive) | 8.27% (inactive) | 13.9% (inactive)
COc1ccc(N2CCN(c3ccc(N)cc3C#N)CC2)cc1 | 744 | -6.6% (inactive) | 28.1% (inactive) | 102 | -65.8% (inactive) | 104 | -0.593 (inactive) | -2.3e-05 (inactive) | 0.00782 (inactive) | 3.39% (inactive) | 21.5% (inactive)
CN(Cc1ccccc1)C(=O)c1ccccc1NC(=O)c1ccco1 | 349 | -9.3% (inactive) | -4.5% (inactive) | 86 | -102% (inactive) | 130 | -0.333 (inactive) | -6e-05 (inactive) | 0.00495 (inactive) | -13.9% (inactive) | 98.1% (active)
CN(c1ccccc1)S(=O)(=O)c1ccc(C(=O)OCC(=O)NCc2ccco2)cc1 | 608 | 11.6% (inactive) | 14.7% (inactive) | 112 | -37.2% (inactive) | 99.7 | -0.588 (inactive) | 2e-05 (inactive) | 0.00551 (inactive) | -14.7% (inactive) | 0.385% (inactive)
